AmpC inh no detg: blocks E. coli AmpC beta-lactamase in detergent-free assay | Potency, µM (series often up to 57.1 µM), usual class: inhibitors | AmpC nitrocefin hydrolysis, absorbance 480 nm, 0.0001% Triton | 330,000 compounds, 0.52% hits | AID 485341; further: nearly all actives have a fitted effect of over 20% in size
Target sequence (P00811 whole entry, looked up): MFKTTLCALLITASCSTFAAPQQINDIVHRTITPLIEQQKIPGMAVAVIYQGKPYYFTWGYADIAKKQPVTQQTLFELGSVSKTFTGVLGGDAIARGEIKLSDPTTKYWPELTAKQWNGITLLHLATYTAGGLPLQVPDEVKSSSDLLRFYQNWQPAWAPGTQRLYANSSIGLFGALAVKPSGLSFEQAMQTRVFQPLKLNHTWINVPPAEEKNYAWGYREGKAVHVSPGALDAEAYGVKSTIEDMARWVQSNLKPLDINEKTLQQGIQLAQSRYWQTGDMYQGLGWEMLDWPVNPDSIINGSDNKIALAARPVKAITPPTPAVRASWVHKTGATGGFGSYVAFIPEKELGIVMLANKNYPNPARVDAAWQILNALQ
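20 mM phosphate pH 7.0 + 0.01% (detergent screen) or 0.0001% Triton X-100; 5.3 nM AmpC reagent; cpd preinc 15 min RT; nitrocefin (800 uM stock) to start; A480 q20 s × 4 min; Activity was normalised to no-enzyme and no-compound control wells.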
AmpC detergent: blocks E. coli AmpC beta-lactamase in detergent assay | P00811 | AmpC hydrolysis of nitrocefin, absorbance 480 nm, 0.01% Triton | Potency, µM (series often up to 114 µM), actives largely listed as inhibitors | 370,000 compounds, 0.041% hits; further: nearly all actives have a fitted effect of over 25% in size
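AmpC (5.3 nM in the dispensed reagent) in 20 mM phosphate pH 7.0 with 0.01% (detergent screen) or 0.0001% Triton X-100 was preincubated with compounds for 15 min at room temperature. Nitrocefin was then added from an 800 uM solution, and hydrolysis was followed at 480 nm.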
FMDV inh: foot and mouth disease virus antiviral activity; FMDV antiviral cell-based qHTS; Potency, µM (top dose mostly 57.9 µM), hits mostly inhibitors; 410,000 compounds, 1.2% hits; AID 1159524; calls by dose curve; tested in HEK293T cells; further: read-out not given here; nearly all actives have a fitted effect of over 45% in size
Sm TGR inh: S. mansoni TGR enzyme inhibition. Q962Y6. purified TGR, DTNB reduction, TNB absorbance 405 nm. Potency, µM (series often up to 114 µM), most hits filed as inhibitors. 360,000 compounds, 3% hits; further: nearly all actives have a fitted effect of over 60% in size
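First, TGR (20 nM dispensed) and NADPH were mixed with compound. Second, a 15 min room-temperature incubation followed. Third, further NADPH and then DTNB were added to start the reaction. Finally, TNB absorbance was monitored kinetically.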
AMA1-RON2 inh: AMA1-RON2 (P. falciparum) interaction inhibition; Potency, µM (series often up to 58.2 µM), usual class: inhibitors; 360,000 compounds, 0.2% hits; AlphaScreen AMA1-biotinylated RON2 peptide binding; AID 720542; further: nearly all actives have a fitted effect of over 45% in size
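AMA1 (3D7) with his tag at 25 nM final met compounds first, then biotinylated RON2 peptide at 25 nM; detection used donor plus acceptor beads, 10 µg/mL apiece, read by AlphaScreen after 30 min at room temperature.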
Hits are given with their value; 0 = inactive; ? = inconclusive; - = no result shown; [ ] = another dose, or the depositor's remark. The list is not random: actives were taken first. Their share in the collection is about 4.1%. Unless noted, the call rests on the fitted dose curve; in most records, active means well fitted curve in the direction sought with a large enough effect; inconclusive means small, poorly fitted or top-dose-only effect, or another doubt; inactive means no such curve, though single readings can be large; an effect the other way counts as inactive or inconclusive.

SMILES | AmpC inh no detg | AmpC detergent | FMDV inh | Sm TGR inh | AMA1-RON2 inh
CCOc1ccc(C(c2nnnn2Cc2ccccc2)N2CCN(C(=O)c3ccco3)CC2)cc1 (stereo not drawn) | - | - | 0 | - | 0
C#CCN(C[C@@H]1[C@@H](OC(=O)NCc2ccc(OC)c(OC)c2)[C@@H](OC(=O)NCc2ccc(OC)c(OC)c2)Cn2c(=O)ccc(=O)n21)S(=O)(=O)c1ccc(C)cc1 | - | - | ? | - | 0
C#CCSc1nnc(CSc2nc3ccccc3s2)n1-c1ccccc1 | 0 | 0 | 0 | 50µM | 0
CC(=O)Nc1ccccc1-c1nc(CNC(=O)c2ccc(-c3ccccc3F)cc2)c(C)o1 | - | - | 0 | - | -
CCc1cc(C(=O)NCCN2Cc3ccccc3OC(c3ccsc3)C2)n(C)n1 (stereo not drawn) | - | - | 0 | - | -
O=C(Nc1ccc2nc3n(c(=O)c2c1)CCCC3)c1cccc([N+](=O)[O-])c1 | 0 | ? | 0 | 0 | 0
CS/C(N)=C(C#N)/C(C#N)=C(\N)SC | - | - | 0 | - | -
NCCCn1c(C(=O)c2cc(Cl)c(N)c(Cl)c2)c2ccc([N+](=O)[O-])cc2[n+]1[O-] | 0 | 0 | 0 | 40µM | 0
COc1ccc(C2=NN(C(=O)COC(=O)c3ccc(S(C)(=O)=O)c([N+](=O)[O-])c3)C(c3ccco3)C2)cc1 (stereo not drawn) | 0 | - | 25.1µM | - | 0
O=C(/C=C/c1ccc(Cl)c([N+](=O)[O-])c1)Nc1cccc(NC(=O)c2ccco2)c1 | 0 | 0 | ? | 0 | 0
O=S1(=O)c2ccccc2C(CCO)N1Cc1ccccc1 (stereo not drawn) | 0 | 0 | 0 | 28µM | 0
O=[N+]([O-])c1ccc(CS(=O)c2ccccc2)cc1 (stereo not drawn) | - | - | 0 | - | 0
CCOc1ccc(CN2CCOc3ccc(C(O)c4cccnc4)cc3C2)cc1 (stereo not drawn) | - | - | 0 | - | -
COc1ccc(-c2csc(NC(=O)CSc3ccc(Br)cc3)n2)c(OC)c1 | 35µM | 0 | ? | 0 | 0
O=[N+]([O-])c1ccc(-c2ccc(/C=N/c3c(-c4ccco4)nc4ccccn34)o2)cc1 | 0 | 0 | - | 0 | 0
CCOC(=O)C(C#N)C(Cc1ccccc1)c1ccco1 (stereo not drawn) | 0 | 0 | 0 | 44.7µM | 0
COc1cccc(C(=O)Nc2ccc(-c3nc4ccccc4o3)c(O)c2)c1 | 4µM | 0 | - | 0 | 0
CCC1(C2CCN(C(=O)c3cc(C)cc(C)c3)CC2)NC(=O)N(CCc2scnc2C)C1=O (stereo not drawn) | - | - | 0 | - | -
CNC(=S)N1N=C(c2ccc(C)cc2)CC1c1ccc(OC)cc1 (stereo not drawn) | 0 | 0 | 0 | 0 | 0
O=C(Nc1ccc(C(=O)OCc2cc(=O)n3c4c(sc3n2)CCCC4)cc1)c1ccccc1 | - | 0 | 0 | 0 | -
Cc1ccc(-c2ccc(CCC(=O)O)n2C(C)C)cc1 | 0 | 0 | 0 | 25.1µM | 0
COc1cccc(CN2CCNC(=O)C2CC(=O)NC2CCCCC2)c1OC (stereo not drawn) | 0 | 0 | 0 | 45µM | 0
O=C(CCl)Nc1cccc(S(=O)(=O)NC2=NCCCCC2)c1 | 0 | - | ? | - | 0
O=C(NCc1nnc2n1CCN(Cc1ccc(C(F)(F)F)cc1)CC2)c1ccccn1 | - | - | 0 | - | -
CCCN(CCC)CCCNC(=S)Nc1ccc2nc(N3CCN(C)CC3)cc(C)c2c1 | 0 | 0 | 0 | 0 | 0
SMILES | AmpC inh no detg | AmpC detergent | FMDV inh | Sm TGR inh | AMA1-RON2 inh
O=C(NCc1ccncc1)c1cccc(S(=O)(=O)N2CCc3ccccc32)c1 | 0 | 0 | ? | 28µM | 0
CCOCCCNC(=O)Cn1cc2c(n1)CCCCC2 | 45µM | ? | 0 | 0 | 0
O=C(O)c1cccc(-n2cccc2/C=C/[N+](=O)[O-])c1 | 0 | 0 | 0 | 4.5µM | 0
COC(=O)c1ccc(C(=O)N2CCc3c(C(=O)NC(C)c4ccco4)c(OC)cc(=O)n3CC2)cc1 (stereo not drawn) | - | - | 0 | - | -
CC(=O)N(C1=C(Cl)C(=O)c2ccccc2C1=O)C1CCCCC1 | 0 | 0 | ? | 0.11µM | 0
COc1ccc(/C=C/c2nc(C#N)c(NC3CCCCC3)o2)cc1OC | - | 0 | 0 | 0 | -
O=c1c2ccccc2c(-c2cccc(C(F)(F)F)c2)nn1-c1ccccc1 | 0 | 0 | 0 | 0 | 0
Cc1ccc2c(c1)c(=O)c(C(=O)c1ccc3c(c1)OCO3)cn2Cc1cccc(F)c1 | - | 0 | 0 | 0 | -
Cc1ccc(-c2nnc(Cc3ccc(Cl)cc3)o2)cc1 | 0 | ? | 0 | 0 | 0
c1ccc2nc(-c3ccc(N4CCOCC4)cc3)ccc2c1 | 0 | 0 | 0 | 0 | 0
CS(=O)(=O)N(CC(=O)NCc1ccccc1)Cc1ccc(Cl)cc1 | 0 | ? | 0 | 0 | 0
CC(C)CN1C(=O)CC(Sc2ccccc2C(=O)O)C1=O (stereo not drawn) | 0 | 0 | 0 | ? | 0
COc1cccc(CNC(=O)c2c(OC)cc(=O)n3c2CCN(C(=O)c2cc(C)ccc2C)CC3)c1 | - | - | 0 | - | -
COC(=O)c1cc(C(=O)OC)n(Cc2ccc(F)cc2)c1C | 0 | 0 | 0 | 0 | 0
O=C(Nc1ccc2oc(-c3cccnc3)nc2c1)c1ccc(Br)o1 | 0 | 0 | 0 | 28µM | 0
CCCCCCCCCn1ccc(=N)cc1 | 0 | 0 | 20µM | 0 | 0
Cc1ccc(-c2cc(-c3ccc(C)cc3)[n+](-c3ccccc3)c(-c3ccc(C)cc3)c2)cc1 | 0 | 0 | 7.08µM | 0 | 0
NCCC[C@H](N)CC(=O)N[C@H]1CNC(=O)[C@H]([C@H]2C[C@H](O)N=C(N)N2)NC(=O)C(=CNC(N)=O)NC(=O)[C@H](CO)NC(=O)[C@H](CO)NC1=O | - | - | 0 | - | -
O=[N+]([O-])c1cccc2nc3ccccc3c(NCCCn3ccnc3[N+](=O)[O-])c12 | - | - | 14.1µM | - | 0
CCc1nc2cc(C(=O)N3CCCN(C=O)CC3)cc(NC(=O)c3ccccc3OC)c2n1C | - | - | 0 | - | -
CCCCOc1ccc(C(=O)Nc2ccc3oc(-c4cccnc4)nc3c2)cc1 | - | 0 | ? | 0 | -
CCN(CC)/C(Sc1ccccc1)=C(/C(Cl)=C(Cl)Cl)[N+](=O)[O-] | 0 | 0 | 0 | 56µM | 0
CC(=O)N1CCc2c(sc(NC(=O)CSc3ccccc3)c2-c2nc3ccccc3s2)C1 | - | 0 | 0 | 0 | -
C=CCOC(=O)C1=C(C)Nc2ncnn2C1c1cc(Br)ccc1F (stereo not drawn) | 0 | 0 | 12.6µM | 0 | 0
OCCC1CN(Cc2c(O)ccc3ccccc23)CCN1CCc1ccccc1 (stereo not drawn) | 0 | 0 | 0 | 0.63µM | 0
SMILES | AmpC inh no detg | AmpC detergent | FMDV inh | Sm TGR inh | AMA1-RON2 inh
CCCOc1ccc(N2C(=O)CC(NCCc3ccc(S(N)(=O)=O)cc3)C2=O)cc1 (stereo not drawn) | 0 | ? | 0 | 44.7µM | 0
O=C(CCc1ccc(O)c(O)c1)N/N=C/c1ccc2c(c1)OCO2 | 0 | 0 | 0 | 11.2µM | 0
N#CCCn1c(=O)c(-c2ccccc2)nc2cnc(Oc3ccccc3)nc21 | - | - | 0 | - | -
O=C(c1ccc2c(c1)N(Cc1ccccc1F)C(=O)c1ccccc1S2=O)N1CCCCC1 (stereo not drawn) | - | 0 | 0 | 0 | -
O=C(/C=C/c1ccco1)Nc1sc2c(c1C(=O)O)CCC2 | 0 | ? | 0 | 40µM | 0
O=C(CSc1ccc2nnc(-c3ccccn3)n2n1)NCc1ccco1 | 0 | 0 | 0 | 40µM | 0
O=C(CSc1ccc(Cl)cc1)Nc1ccc(N2CCN(C(=O)c3ccco3)CC2)cc1 | 0 | 0 | 20µM | 0 | 0
CC1CN(S(=O)(=O)c2ccc(C(=O)Nc3nc(-c4cc5ccccc5o4)cs3)cc2)CC(C)O1 (stereo not drawn) | 0 | 0 | ? | 0 | 0
COc1ccc(Oc2nc(SC)nc3ccccc23)cc1 | 0.16µM | 0 | ? | 0 | 0
Cn1cnnc1Sc1ccc(CN2CCOc3ccc(C4=Cc5ccccc5C4)cc3C2)o1 | - | - | 0 | - | -
CC12CC3CC(C)(C1)CC(C(=O)NCc1ccco1)(C3)C2 | 0 | 0 | 0 | 0 | 0
COc1ccc(CCNc2oc(Cc3cccc4ccccc34)nc2C#N)cc1OC | 0 | 0 | 28µM | 0 | ?
CN(C)c1ccc(-[n+]2c(-c3ccccc3)cc(-c3ccccc3)cc2-c2ccccc2)cc1 | 0 | 0 | 31.6µM | - | 0
